Results on eight compounds are retold here after PubChem BioAssay (NCI).

Some test systems named below: HCT-15 colon; HT29 colon; SNB-75 CNS; SNB-19 CNS; U251 CNS; PC-3 prostate; SK-MEL-5 melanoma; UACC-62 melanoma; LOX IMVI melanoma; SK-MEL-28 melanoma; SK-MEL-2 melanoma; EKVX NSCLC; SN12C renal; UO-31 renal; TK-10 renal; ACHN renal; CAKI-1 renal; A498 renal; CCRF-CEM leukemia.
Common to all, as to assay: NCI-60 one-dose screen, 48 h (100 = growth as untreated, 0 = no growth, -100 = all killed)
What all share (conditions): 10 µM

About 83,000 compounds went through this panel and 20% of them were active in at least one assay; those are over-represented in the sample as a whole.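 Treatment: one concentration, 48 hours, 96-well format. Scoring: percent growth, with anything below 10 considered active.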 A number with no mark means an inactive call. Active and inactive are the calls of the source.

For the compound `CCN1CCN(c2ccc(NC(=O)Nc3ccc(-c4cc(C(=O)NC(C)C)c5ncccc5n4)cc3)cc2C(F)(F)F)CC1`, the growth with HCT-15 colon is -93.5% (active); with HT29 colon, -82.3% (active); in the experiment on SNB-75 CNS it was -94.3% (active); with SNB-19 CNS, -81.7% (active); in the experiment on U251 CNS it was -89.5% (active); in the experiment on PC-3 prostate it was -55.3% (active). The growth in the experiment on SK-MEL-5 melanoma is -100% (active); in the experiment with UACC-62 melanoma it was -93.3% (active); in the experiment on LOX IMVI melanoma it was -100% (active); with SK-MEL-28 melanoma it was -98.9% (active); with SK-MEL-2 melanoma, -71% (active); in the experiment on EKVX NSCLC, -91.5% (active). The growth is -94.3% (active) with SN12C renal; -94.5% (active) with UO-31 renal; -92.7% (active) in the experiment with TK-10 renal; -93.1% (active) in the experiment with ACHN renal; -95.2% (active) with CAKI-1 renal; -99.1% (active) in the experiment on A498 renal. For the same compound, the growth in the experiment on CCRF-CEM leukemia is -44.5% (active).

Consider `C=C(C)[C@@H]1CC[C@]2(C)[C@H](CC=C3[C@@H]4CC(C)(C)CC[C@]4(C(=O)N4CCOCC4)CC[C@]32C)[C@@]1(C)CCCN`, for which the growth in the experiment with HCT-15 colon is -83.6% (active); in the experiment on HT29 colon, -91% (active); with SNB-75 CNS it was -91.2% (active); in the experiment on SNB-19 CNS, -93.7% (active); in the experiment on U251 CNS, -81.2% (active); with PC-3 prostate it was -79.8% (active). In addition, the growth with SK-MEL-5 melanoma is -96.5% (active); in the experiment with UACC-62 melanoma it was -93.8% (active); in the experiment with LOX IMVI melanoma, -81.7% (active); in the experiment on SK-MEL-28 melanoma, -97% (active); in the experiment on SK-MEL-2 melanoma, -92.1% (active); in the experiment on EKVX NSCLC, -84.1% (active). Moreover, the growth in the experiment on SN12C renal is -89.1% (active); in the experiment with UO-31 renal it was -100% (active); in the experiment on TK-10 renal, -95.7% (active); in the experiment with ACHN renal, -100% (active); in the experiment with CAKI-1 renal, -96.3% (active); in the experiment on A498 renal it was -89.5% (active). For the same compound, the growth with CCRF-CEM leukemia is -57.2% (active).

`COc1ccc(-c2nc(S(=O)(=O)c3ccc(C)cc3)c(S(C)(=O)=O)o2)cc1`: the growth is -72.6% (active) with HCT-15 colon; -74.8% (active) with HT29 colon; 43.6% in the experiment on SNB-75 CNS; 65.5% with SNB-19 CNS; -90.3% (active) in the experiment on U251 CNS; 20.8% in the experiment with PC-3 prostate. Further, the growth is 10.1% with SK-MEL-5 melanoma; -58.2% (active) in the experiment on UACC-62 melanoma; -89.1% (active) with LOX IMVI melanoma; -98.2% (active) in the experiment with SK-MEL-28 melanoma; -62.4% (active) with SK-MEL-2 melanoma; 36.8% with EKVX NSCLC. Further, the growth in the experiment on SN12C renal was -73.3% (active); with UO-31 renal, -100% (active); in the experiment on TK-10 renal, -100% (active); in the experiment with ACHN renal it was -100% (active); in the experiment on CAKI-1 renal, -100% (active); in the experiment with A498 renal it was 116%. For the same compound, the growth in the experiment with CCRF-CEM leukemia is -50.5% (active).

As for `CN1CCN(c2ccc(Nc3nc(N4CCN(S(=O)(=O)c5ccc(F)cc5)CC4)c4sccc4n3)cc2)CC1`, the growth with HCT-15 colon was -79.8% (active); in the experiment on HT29 colon, -63.1% (active); in the experiment with SNB-75 CNS, -97.9% (active); in the experiment with SNB-19 CNS it was -98.1% (active); in the experiment on U251 CNS, -98.5% (active); in the experiment on PC-3 prostate it was -18.4% (active). Further, the growth in the experiment with SK-MEL-5 melanoma is -100% (active); in the experiment with UACC-62 melanoma, -93.3% (active); in the experiment with LOX IMVI melanoma, -91.7% (active); in the experiment on SK-MEL-28 melanoma it was -95.4% (active); in the experiment with SK-MEL-2 melanoma, -72.7% (active); in the experiment on EKVX NSCLC, -89.5% (active). In addition, the growth in the experiment with SN12C renal is -86.4% (active); in the experiment with UO-31 renal, -87.1% (active); in the experiment with TK-10 renal it was -77.9% (active); with ACHN renal it was -100% (active); in the experiment on CAKI-1 renal, -96.3% (active); with A498 renal, -94.3% (active). The growth in the experiment on CCRF-CEM leukemia is -1.97% (active).

For the compound `CC(=O)Nc1nc(-c2ccc(N3CCN(C)CC3)c(NS(=O)(=O)c3cccc4c(N(C)C)cccc34)c2)cs1`, the growth is 18.5% in the experiment with HCT-15 colon; 21.7% in the experiment on HT29 colon; 56.5% in the experiment on SNB-75 CNS; 58.8% in the experiment with SNB-19 CNS; 28.1% in the experiment with U251 CNS; 48.7% in the experiment on PC-3 prostate. Moreover, the growth in the experiment with SK-MEL-5 melanoma is 12.5%; in the experiment on UACC-62 melanoma it was 13.1%; in the experiment with LOX IMVI melanoma, -35.6% (active); with SK-MEL-28 melanoma, -80.1% (active); in the experiment on SK-MEL-2 melanoma, 65.3%; in the experiment on EKVX NSCLC, 69.9%. Further, the growth was 75.6% in the experiment with SN12C renal; 60% in the experiment on UO-31 renal; 84.3% in the experiment with TK-10 renal; 60.7% with ACHN renal; 66.5% in the experiment with CAKI-1 renal; 117% with A498 renal. Also, the growth in the experiment with CCRF-CEM leukemia is 8.38% (active).

Turning to `CCN(CC)CCOc1ccc(C(=C(C)c2ccccc2)c2ccc(OCCN(CC)CC)cc2)cc1`, the growth in the experiment on HCT-15 colon was -31.2% (active); with HT29 colon it was -57.6% (active); in the experiment with SNB-75 CNS it was 6.51% (active); in the experiment with SNB-19 CNS it was 9.06% (active); with U251 CNS, -21.8% (active); in the experiment on PC-3 prostate it was 22.7%. In addition, the growth in the experiment with SK-MEL-5 melanoma is -100% (active); in the experiment on UACC-62 melanoma, -86.5% (active); with LOX IMVI melanoma, -98.8% (active); in the experiment with SK-MEL-28 melanoma, -96.5% (active); in the experiment with SK-MEL-2 melanoma, -75.8% (active); with EKVX NSCLC, 35.3%. In addition, the growth in the experiment on SN12C renal is 56.9%; in the experiment with UO-31 renal it was -41.6% (active); in the experiment with TK-10 renal it was -9.31% (active); in the experiment with ACHN renal, -13.3% (active); in the experiment on CAKI-1 renal it was 8.81% (active); in the experiment with A498 renal it was 78.5%. Moreover, the growth in the experiment on CCRF-CEM leukemia was -27.2% (active).

Turning to `Cc1ccc(-c2nc3ccc(C(=O)N=Nc4c(O)[nH]c5ccc(Cl)cc45)cc3[nH]2)cc1`, the growth was 67.7% in the experiment on HCT-15 colon; 13.2% with HT29 colon; -49.3% (active) in the experiment on SNB-75 CNS; -24% (active) in the experiment on SNB-19 CNS; -100% (active) in the experiment with U251 CNS; -51.9% (active) in the experiment on PC-3 prostate. Moreover, the growth in the experiment on SK-MEL-5 melanoma is 22.1%; with UACC-62 melanoma, 22.6%; with LOX IMVI melanoma, -100% (active); with SK-MEL-28 melanoma, -1.61% (active); with SK-MEL-2 melanoma it was 57.3%; in the experiment with EKVX NSCLC, 37.9%. In addition, the growth with SN12C renal is 23%; with UO-31 renal, 72.4%; with TK-10 renal, 65.6%; in the experiment with ACHN renal, 55.1%; with CAKI-1 renal it was 58%; in the experiment with A498 renal it was 119%. For the same compound, the growth in the experiment on CCRF-CEM leukemia is -31.7% (active).

For `COc1ccc(C(C)=C(c2ccc(OCCCN(C)C)cc2)c2ccc(OCCCN(C)C)cc2)cc1`, the growth with HCT-15 colon is -72.7% (active); in the experiment on HT29 colon it was -94.3% (active); with SNB-75 CNS, -95.3% (active); with SNB-19 CNS, -97.4% (active); in the experiment with U251 CNS, -97.5% (active); with PC-3 prostate it was -82.3% (active). The growth was -98.5% (active) with SK-MEL-5 melanoma; -96.6% (active) with UACC-62 melanoma; -92.5% (active) with LOX IMVI melanoma; -97.9% (active) in the experiment with SK-MEL-28 melanoma; -92.8% (active) in the experiment with SK-MEL-2 melanoma; -85.1% (active) in the experiment on EKVX NSCLC. Further, the growth in the experiment with SN12C renal was -94.2% (active); with UO-31 renal it was -99.4% (active); with TK-10 renal, -97.7% (active); with ACHN renal it was -100% (active); in the experiment with CAKI-1 renal, -100% (active); in the experiment on A498 renal it was -85.2% (active). Also, the growth with CCRF-CEM leukemia is -81.2% (active).
